{"source": "ChEMBL document CHEMBL1157539", "about": "“Thousands of chemical starting points for antimalarial lead identification” (Nature, 2010)", "note": "The full ranking holds about 13,000 compounds; the median of “IFI” is about 4, and the highest 2% start at about 17. This is one part of a sample in which the highest values are shown more often than they occur.", "data": [{"assay": "GSK_TCMDC: Inhibition Frequency Index (IFI). The number of non-kinase HTS assays where a compound showed > 50 % inhibition, expressed as a percentage of the number of such assays in which the compound was tested", "type": "functional", "units": {"IFI": "%"}, "values": [{"smiles": "Nc1ccc(-c2nc3cc(C4=N[C@H]5CCCC[C@H]5N4)ccc3o2)cc1[N+](=O)[O-]", "IFI": 1.41}, {"smiles": "Cc1cccc2nc(-c3ccc(-c4ccc(NC(=O)Nc5ccsc5)cc4)cc3)[nH]c12", "IFI": 8}, {"smiles": "CCn1c(-c2nonc2N)nc2c(-c3cccc(NC(=O)Nc4ccc(C#N)cc4)c3)ncc(OCCCN)c21", "IFI": 15.7}, {"smiles": "FC(F)(F)COc1c(CNCCCCCCNCc2ccc3ccccc3c2OCC(F)(F)F)ccc2ccccc12", "IFI": 14.9}, {"smiles": "CCCCCCCc1c(C)nc2cc(OC)ccc2c1O", "IFI": 0}, {"smiles": "COc1ccc2ncc(F)c(CCN3CC(O)C(CNCc4ccccc4)C3)c2n1", "note": "(configuration not stated)", "IFI": 2.94}, {"smiles": "O=C(Nc1ccc(F)c(C(F)(F)F)c1)NC1CCN(CCCCCNC(=O)C2CC2c2ccc(Cl)c(Cl)c2)CC1", "note": "(configuration not stated)", "IFI": 18.5}, {"smiles": "Cc1ccc(C)c(NC(=O)CC2C(=O)N(c3ccccc3)C(=S)N2Cc2ccco2)c1", "note": "(configuration not stated)", "IFI": 0.76}, {"smiles": "CCCCNS(=O)(=O)c1ccc(NC(=O)c2cc([N+](=O)[O-])ccc2Cl)cc1", "IFI": 5.17}, {"smiles": "Cc1cc(N[C@@H](Cc2ccccc2)C(=O)NC2CCCC2)nc(Nc2ccccc2)n1", "IFI": 7.32}, {"smiles": "CN1CCN(c2ccc(Nc3c(C(N)=O)cnc4cc(-c5ccoc5)ccc34)cc2)CC1", "IFI": 4.73}, {"smiles": "CN1CCN(c2nsc3ccc(-c4ccc(OCCN5CCCC5)cc4)cc23)CC1", "IFI": 12.2}, {"smiles": "CC(C)(C)c1cc(Cl)cc(C(=O)Nc2cc([N+](=O)[O-])ccc2Cl)c1O", "IFI": 13.7}, {"smiles": "Oc1ccc(CCCNc2nc(NCc3cccc4ccccc34)nc(N3CCNCC3)n2)cc1", "IFI": 7.69}, {"smiles": "Fc1ccc2[nH]c(-c3cccc(-c4ccc(CNCC5CCCO5)cc4)c3)nc2c1", "note": "(configuration not stated)", "IFI": 5.88}, {"smiles": "CN1CCN(Cc2cccc(Nc3nccc(Nc4ccc(Oc5ccccc5)cc4)n3)c2)CC1", "IFI": 3.01}, {"smiles": "c1ccc2c(c1)cc(CNCCCN1CCN(CCCNCc3cc4ccccc4c4ccccc34)CC1)c1ccccc12", "IFI": 19.4}, {"smiles": "CCCCOc1ccc(C(=O)C(CCC(CNC(C)(C)C)C(=O)c2ccc(OCCCC)cc2)CNC(C)(C)C)cc1", "note": "(configuration not stated)", "IFI": 25.4}, {"smiles": "CCCCCCN1CCCN(Cc2ccc(C(=O)Nc3ccc(Cl)cc3)cc2)CC1", "IFI": 15.2}, {"smiles": "OC(CNc1ccnc(Nc2cccc(Cl)c2)n1)c1ccc(C(F)(F)F)cc1", "note": "(configuration not stated)", "IFI": 11}, {"smiles": "COC(=O)c1cccc(CNCc2ccc(-c3ccc(-c4nc5cc(C(F)(F)F)ccc5[nH]4)s3)cc2)c1", "IFI": 11.5}, {"smiles": "Nc1nccc2ccc(-c3cccc(O)c3)cc12", "IFI": 7.14}, {"smiles": "C[C@@H](C(N)=O)N1CCCCC1c1ccc(OCc2cccc(F)c2)cc1", "note": "(some centres not stated)", "IFI": 33.8}, {"smiles": "CC(C)CCCC(C)(C)NC[C@@H](O)[C@H](Cc1ccccc1)NC(=O)c1cccc(CCC2CC2)c1", "IFI": 22.4}, {"smiles": "CC[C@H](C)CNCc1ccc(OCc2cccc(COc3ccc(CNC[C@@H](C)CC)cc3I)c2)c(I)c1", "IFI": 15.3}, {"smiles": "Oc1ccc(CCNCCCCNCCc2ccc(Cl)cc2)cc1O", "IFI": 6.12}, {"smiles": "COc1c(C2CCN(CCN3CCC(CNC(=O)c4ccc(-c5ccc(C#N)cc5)cc4)CC3)CC2)ccc2c1CCCC2", "IFI": 16.2}, {"smiles": "Cc1cc(=O)[nH]c(-n2nc(C)cc2NC(=O)C2(c3ccc(Cl)cc3)CCCC2)n1", "IFI": 19.2}, {"smiles": "O=C(/C=C/c1ccc(Cl)c(Cl)c1)NCCCCCCN1CCCN(C(=O)Nc2ccc(C(F)(F)F)cc2)CC1", "IFI": 12.3}, {"smiles": "Cc1cc(C)c(CON2C(=N)N=C(N)NC2(C)C)cc1C", "IFI": 3.57}, {"smiles": "O=C(NC1CC1)c1cnc(N2CCC(Cc3ccccc3)CC2)c(Cl)c1", "IFI": 9.52}, {"smiles": "CCn1c(-c2nonc2N)nc2c(-c3cccc(NC(=O)Nc4ccc(Cl)cc4)c3)ncc(OCCCN)c21", "IFI": 19.3}, {"smiles": "O=C(Nc1ccc2c(c1)CCNCC2)c1ccc(-c2ccc(Cl)cc2)cc1", "IFI": 9.66}, {"smiles": "N#CCOc1c(C2CCN(CCCCNC(=O)c3ccc(-c4ccc(C(F)(F)F)cc4)cc3)CC2)ccc2c1CCCC2", "IFI": 7.08}, {"smiles": "O=[N+]([O-])c1ccc(CNCCCCCCNCc2ccc([N+](=O)[O-])c3ccccc23)c2ccccc12", "IFI": 10.3}, {"smiles": "COc1ccc2[nH]ccc(=NN=Cc3ccc(F)cc3)c2c1", "IFI": 2.22}, {"smiles": "O=C(NCC1Cc2cc(Oc3ccccc3)ccc2O1)c1ccc([N+](=O)[O-])o1", "note": "(configuration not stated)", "IFI": 17.9}, {"smiles": "COc1ccc(-c2cc(C(=O)N[C@@H](CC3CCCCC3)C(=O)NCCN3CCCC3)ccc2O)cc1", "IFI": 3.45}, {"smiles": "Fc1ccc2[nH]c3c(NCCCN4CCOCC4)ncnc3c2c1", "IFI": 0}, {"smiles": "O=C(/C=C/c1ccc(Cl)c(Cl)c1)NCC[C@@H]1C[C@H]1CCN1CCC(c2c[nH]c3ccccc23)CC1", "IFI": 12.3}, {"smiles": "Cc1cccc2nc(-c3ccc(-c4cccc(CNCc5ccccc5)c4)s3)[nH]c12", "IFI": 4.81}, {"smiles": "Cc1cc(Nc2ccncc2)n2nc(C)c(-c3ccc(Cl)cc3)c2n1", "IFI": 1.69}, {"smiles": "Cc1nc(C)c(-c2ccc(C(F)(F)F)cc2)c(O)c1Br", "IFI": 0}, {"smiles": "COc1ccc(CNCc2ccc(-c3ccc(-c4nc5cc(F)ccc5[nH]4)cc3)cc2)cc1", "IFI": 13.1}, {"smiles": "CCC[C@@H]([C@@H](CC1CCCCC1)C(=O)N[C@H](C(=O)Nc1nccc(N)n1)C(C)(C)C)N(O)C=O", "IFI": 2.86}, {"smiles": "CCCCCC(NCCCC)c1ccc(OCCOc2ccc(C(CCCCC)NCCCC)cc2)cc1", "note": "(configuration not stated)", "IFI": 16.3}, {"smiles": "CCC(=O)Nc1ccc(Nc2nc(C)cc(N3CCCC3)n2)cc1", "IFI": 7.84}]}]}
